The campaign covered roughly 5,500 compounds. About 2,000 (36%) were called active. Roughly 18% stayed inconclusive and do not appear here. No stated cut-off is given here; in the data, active means normalized growth mostly below about 0.91 (no sharp cut-off); inconclusive means no clear call, values can overlap the other calls; inactive means mostly above about 0.92. The list shows a part of the results.
Assay: chemical genetic growth profiling, strain panel (AID 1159580);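 further: tested at 20 µM; growth read once vehicle control cultures reached saturation at 30 °C; 1 = growth at the plate median or of vehicle wells; lower values mean less growth of the strain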
Conditions: growth OD

Measured: normalized growth

CCC[C@@H]1C[C@@H](C(=O)N[C@H]([C@H]2O[C@H](SC)[C@H](O)[C@@H](O)[C@H]2O)[C@H](C)O)N(C)C1
inactive: S. cerevisiae deletion strains, locus YJR066W, strain TOR1, active compounds read low 0.967 | S. cerevisiae deletion strains, locus YJR075W, strain HOC1, active compounds read low 0.993 | S. cerevisiae deletion strains, locus YKL009W, strain mrt4, active compounds read low 0.974 | S. cerevisiae deletion strains, locus YKL068W, active compounds read low 0.991 | S. cerevisiae deletion strains, locus YKL085W, strain MDH1 (second series), active compounds read low 0.984 | S. cerevisiae deletion strains, locus YKL085W, strain MDH1, active compounds read low 0.984 | S. cerevisiae deletion strains, locus YKL160W, strain elf1, active compounds read low 0.964 | S. cerevisiae deletion strains, locus YKL190W, strain CNB1, active compounds read low 1.01 | S. cerevisiae deletion strains, locus YKR001C, strain vps1, active compounds read low 0.996 | S. cerevisiae deletion strains, locus YKR026C, strain gcn3, active compounds read low 0.979 | S. cerevisiae deletion strains, locus YKR091W, strain srl3, active compounds read low 0.987 | S. cerevisiae deletion strains, locus YLL001W, strain dnm1, active compounds read low 0.951 | S. cerevisiae deletion strains, locus YLL026W, active compounds read low 0.962 | S. cerevisiae deletion strains, locus YLL041C, strain sdh2, active compounds read low 0.982 | S. cerevisiae deletion strains, locus YLR027C, strain aat2, active compounds read low 0.97 | S. cerevisiae deletion strains, locus YLR039C, strain RIC1, active compounds read low 0.973 | S. cerevisiae deletion strains, locus YLR058C, strain SHM2, active compounds read low 0.977 | S. cerevisiae deletion strains, locus YLR102C, strain apc9, active compounds read low 0.992 | S. cerevisiae deletion strains, locus YLR113W, strain HOG1, active compounds read low 1.03 | S. cerevisiae deletion strains, locus YLR221C, strain rsa3, active compounds read low 1.03 | S. cerevisiae deletion strains, locus YLR258W, strain gsy2, active compounds read low 1 | S. cerevisiae deletion strains, locus YLR262C, strain YPT6 (second series), active compounds read low 0.965 | S. cerevisiae deletion strains, locus YLR262C, strain YPT6, active compounds read low 1.02 | S. cerevisiae deletion strains, locus YLR268W, strain sec22, active compounds read low 1.01 | S. cerevisiae deletion strains, locus YLR320W, strain mms22, active compounds read low 1.02 | S. cerevisiae deletion strains, locus YLR330W, strain CHS5, active compounds read low 0.986 | S. cerevisiae deletion strains, locus YLR342W, strain FKS1 (second series), active compounds read low 1 | S. cerevisiae deletion strains, locus YLR342W, strain FKS1, active compounds read low 0.966 | S. cerevisiae deletion strains, locus YLR357W, strain rsc2, active compounds read low 1 | S. cerevisiae deletion strains, locus YLR370C, strain arc18, active compounds read low 0.972 | S. cerevisiae deletion strains, locus YLR371W, strain rom2, active compounds read low 0.992 | S. cerevisiae deletion strains, locus YLR384C, strain iki3, active compounds read low 0.97 | S. cerevisiae deletion strains, locus YLR418C, strain cdc73, active compounds read low 0.975 | S. cerevisiae deletion strains, locus YML016C, strain PPZ1, active compounds read low 0.989 | S. cerevisiae deletion strains, locus YML032C, strain rad52, active compounds read low 1 | S. cerevisiae deletion strains, locus YML120C, strain ndi1, active compounds read low 0.95 | S. cerevisiae deletion strains, locus YML124C, strain tub3, active compounds read low 0.998 | S. cerevisiae deletion strains, locus YMR058W, strain fet3, active compounds read low 0.975 | S. cerevisiae deletion strains, locus YMR078C, strain ctf18, active compounds read low 0.986 | S. cerevisiae deletion strains, locus YMR125W, strain sto1, active compounds read low 0.992 | S. cerevisiae deletion strains, locus YMR129W, active compounds read low 0.991 | S. cerevisiae deletion strains, locus YMR205C, strain PFK2, active compounds read low 0.99 | S. cerevisiae deletion strains, locus YMR223W, strain ubp8, active compounds read low 0.962 | S. cerevisiae deletion strains, locus YMR231W, strain pep5, active compounds read low 0.996 | S. cerevisiae deletion strains, locus YMR263W, strain SAP30, active compounds read low 0.996 | S. cerevisiae deletion strains, locus YMR307W, strain GAS1, active compounds read low 1 | S. cerevisiae deletion strains, locus YNL067W, strain RPL9B, active compounds read low 1.01 | S. cerevisiae deletion strains, locus YNL071W, strain lat1, active compounds read low 0.986 | S. cerevisiae deletion strains, locus YNL183C, strain NPR1, active compounds read low 0.968 | S. cerevisiae deletion strains, locus YNL209W, strain ssb2, active compounds read low 0.993 | S. cerevisiae deletion strains, locus YNL233W, strain BNI4, active compounds read low 0.984 | S. cerevisiae deletion strains, locus YNL248C, strain rpa49, active compounds read low 1.02 | S. cerevisiae deletion strains, locus YNL250W, strain rad50, active compounds read low 0.979 | S. cerevisiae deletion strains, locus YNL271C, strain bni1, active compounds read low 0.985 | S. cerevisiae deletion strains, locus YNL298W, strain CLA4, active compounds read low 0.989 | S. cerevisiae deletion strains, locus YNL307C, strain MCK1, active compounds read low 0.993 | S. cerevisiae deletion strains, locus YNL322C, strain KRE1 (second series), active compounds read low 0.987 | S. cerevisiae deletion strains, locus YNL322C, strain KRE1, active compounds read low 0.993 | S. cerevisiae deletion strains, locus YNR049C, strain mso1, active compounds read low 0.977 | S. cerevisiae deletion strains, locus YNR052C, strain pop2, active compounds read low 0.987 | S. cerevisiae deletion strains, locus YOL012C, strain htz1 0.745 | S. cerevisiae deletion strains, locus YOL147C, strain pex11, active compounds read low 0.985 | S. cerevisiae deletion strains, locus YOR001W, strain rrp6, active compounds read low 0.947 | S. cerevisiae deletion strains, locus YOR061W, strain CKA2, active compounds read low 0.998 | S. cerevisiae deletion strains, locus YOR069W, strain VPS5, active compounds read low 0.99 | S. cerevisiae deletion strains, locus YOR070C, strain gyp1, active compounds read low 0.993 | S. cerevisiae deletion strains, locus YOR080W, strain dia2, active compounds read low 0.971 | S. cerevisiae deletion strains, locus YOR083W, strain WHI5, active compounds read low 0.966 | S. cerevisiae deletion strains, locus YOR106W, strain vam3, active compounds read low 0.951 | S. cerevisiae deletion strains, locus YOR136W, strain idh2, active compounds read low 0.984 | S. cerevisiae deletion strains, locus YOR144C, strain elg1, active compounds read low 0.985 | S. cerevisiae deletion strains, locus YOR184W, strain ser1, active compounds read low 0.978 | S. cerevisiae deletion strains, locus YOR231W, strain MKK1, active compounds read low 1.04 | S. cerevisiae deletion strains, locus YOR265W, strain rbl2, active compounds read low 0.983 | S. cerevisiae deletion strains, locus YOR270C, strain vph1, active compounds read low 0.948 | S. cerevisiae deletion strains, locus YOR290C, strain snf2, active compounds read low 1 | S. cerevisiae deletion strains, locus YOR316C, strain cot1, active compounds read low 0.992 | S. cerevisiae deletion strains, locus YPL051W, strain arl3, active compounds read low 1 | S. cerevisiae deletion strains, locus YPL078C, strain atp4, active compounds read low 0.928 | S. cerevisiae deletion strains, locus YPL106C, strain sse1, active compounds read low 0.94 | S. cerevisiae deletion strains, locus YPL240C, strain hsp82, active compounds read low 0.981 | S. cerevisiae deletion strains, locus YPL241C, strain CIN2, active compounds read low 0.998 | S. cerevisiae deletion strains, locus YPL256C, strain CLN2, active compounds read low 1.03 | S. cerevisiae deletion strains, locus YPR119W, strain clb2, active compounds read low 0.997 | S. cerevisiae deletion strains, locus YPR141C, strain kar3, active compounds read low 0.985 | S. cerevisiae deletion strains, locus YPR163C, strain tif3, active compounds read low 0.987 | S. cerevisiae deletion strains, locus YPR167C, strain met16, active compounds read low 0.993 | S. cerevisiae deletion strains, strain wtn01, active compounds read low 0.98 | S. cerevisiae strains, strain wild type, active compounds read low 1.01

Source: PubChem BioAssay AID1159580 (chemical genetic matrix, 2015)
